Results filed as inconclusive are left out. A call without a number means that no potency is given here. Activity calls are given as the source filed them. Calls come from the whole dose curve; as a rule, active = well fitted cell-killing curve with a large enough effect in the repeat runs; inconclusive = weak or mixed curves, or effect the other way; inactive = flat fitted curve, though single readings scatter.
Assay: qHTS assay to identify small molecule that activate the aryl hydrocarbon receptor (AhR) signaling pathway - cell viability counter screen (AID 743086);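 note: HepG2 liver cells carrying the AhR DRE luciferase reporter; nearly all actives have a fitted effect of over 45% in size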
Details: HepG2-AhR-luc viability, CellTiter-Fluor, 24 h; series mostly up to 70.3 µM
How it was run: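 HepG2-AhR-luc (HG2L7.5c1) cells, 4000/well, were preincubated 5 h at 37C, exposed to compound in qHTS format for 24 hr at 37C, then given CellTiter-Fluor for 30 min; viability was read as fluorescence in the reporter wells.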

Structure (SMILES)	Potency
CC(C)(C)C(=O)Oc1ccc(S(=O)(=O)Nc2ccccc2C(=O)NCC(=O)O)cc1	inactive
CN(C)CCCN(C)CCCN(C)C	inactive
CC(=O)NC(=O)c1ccccc1O	inactive
CCC(C(=O)NC(=O)NC(C)=O)c1ccccc1 (stereo not drawn)	inactive
O=C(O)CCSCCC(=O)O	inactive
CCC(C)(CCCC(C)C)OC(C)=O (stereo not drawn)	inactive
CC(=O)Nc1ccc(OCC(O)CNC(C)C)cc1 (stereo not drawn)	inactive
CN(C)[C@@H]1C(=O)C(C(=O)NCN2CCCC2)=C(O)[C@@]2(O)C(=O)C3=C(O)c4c(O)cccc4[C@@](C)(O)C3C[C@@H]12 (stereo partly drawn)	inactive
O=C(CO)[C@@H](O)[C@H](O)[C@@H](O)CO	inactive
COC(=O)Nc1ccc(Cl)c(Cl)c1	inactive
CNCCO	inactive
CCCc1ncc(C[n+]2ccccc2C)c(N)n1	inactive
CCCCCCCCCCCCCCCCCCO	inactive
COc1cc(C(=O)OC(COCCC(C)C)CN2CCOCC2)cc(OC)c1OC (stereo not drawn)	inactive
CCC1C(=O)OCC1Cc1cncn1C (stereo not drawn)	inactive
CCCOC(=O)CC	inactive
CCC(=O)OCc1ccccc1	inactive
CCOc1ccccc1OCC	inactive

— PubChem BioAssay (Tox21)
